Screens: PubChem, National Center for Advancing Translational Sciences (NCATS)
gsp antagonist = qHTS for Antagonists of gsp, the Etiologic Mutation Responsible for Fibrous Dysplasia/McCune-Albright Syndrome: qHTS; Potency, µM (top dose mostly 76.9 µM), without a hit: top-dose activity change, negative = inhibition, hits mostly inhibitors; gsp-mutant cells, cAMP HTRF, 30 min; 340,000 tested, 0.4% active; calls by dose curve; cell line not stated here;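 also: intracellular cAMP measured with PDE inhibitor Ro 20-1724 present during compound exposure; potency is read from the fitted curve at half-maximal effect; % is scaled to controls: 0 for no effect and ±100 for the full control effect; nearly all actives have a fitted effect of over 65% in size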
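HTRF cAMP read-out (cAMP-d2 plus anti-cAMP antibody-K in lysis buffer, 30 min RT). Before lysis, cells are exposed to compounds with […] for 30 min at 37C in DPBS containing Ca/Mg, BSA and Tween 20.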
RXFP1 agonist = qHTS Assay for Agonists of the Relaxin Receptor RXFP1 | HEK293T-RXFP1 cAMP TR-FRET, 30 min; response scale: percent of porcine relaxin response, buffer zero | Potency, µM (doses to about 57.5 µM), inactives show top-dose activation, most hits filed as activators | 370,000 tested, 0.3% active; active = well fitted activation curve with a large enough effect; inconclusive = small, poorly fitted or top-dose-only effect; also: potency is read from the fitted curve at half-maximal effect; % is scaled to controls: 0 for no effect and ±100 for the full control effect; nearly all actives have a fitted effect of over 60% in size
Target sequence (Q9HBX9 whole entry, looked up): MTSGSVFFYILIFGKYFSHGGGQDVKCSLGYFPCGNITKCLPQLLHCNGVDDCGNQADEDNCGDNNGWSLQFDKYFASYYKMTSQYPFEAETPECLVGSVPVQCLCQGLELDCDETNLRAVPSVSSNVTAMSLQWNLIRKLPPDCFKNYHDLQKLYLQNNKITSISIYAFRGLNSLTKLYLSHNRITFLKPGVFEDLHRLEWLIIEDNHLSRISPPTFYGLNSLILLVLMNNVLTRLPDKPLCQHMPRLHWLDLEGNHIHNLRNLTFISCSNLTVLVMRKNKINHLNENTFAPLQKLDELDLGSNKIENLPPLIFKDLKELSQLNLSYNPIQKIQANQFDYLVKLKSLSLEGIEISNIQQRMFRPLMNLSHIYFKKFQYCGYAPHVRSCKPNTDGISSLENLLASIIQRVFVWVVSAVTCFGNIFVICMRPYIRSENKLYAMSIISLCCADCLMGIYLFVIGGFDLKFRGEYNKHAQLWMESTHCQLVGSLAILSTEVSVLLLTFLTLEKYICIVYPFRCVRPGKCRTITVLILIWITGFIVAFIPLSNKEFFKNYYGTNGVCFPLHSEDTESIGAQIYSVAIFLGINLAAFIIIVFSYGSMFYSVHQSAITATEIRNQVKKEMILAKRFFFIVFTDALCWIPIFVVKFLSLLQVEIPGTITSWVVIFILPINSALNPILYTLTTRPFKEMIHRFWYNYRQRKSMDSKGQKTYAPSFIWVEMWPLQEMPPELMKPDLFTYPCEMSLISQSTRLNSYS
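cAMP rise read by TR-FRET after 30 min, 37C compound exposure (up to 58 uM) in RXFP1-transfected HEK293 cells with Ro 20174 present. EC50 from Hill-equation fits, with 29 nM porcine relaxin as 100% and buffer as basal.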
FBPA coupling cs = qHTS Assay for Inhibitors of Fructose-1,6-bisphosphate Aldolase from Giardia Lamblia: Coupling assay counterscreen; coupling enzyme system counterscreen, AmpLite Red fluorescence; activity change, negative = inhibition, % at 58.2 µM, hits read low; 290,000 tested, 0.67% active; in the data active = activity change below about -30%; also: % is scaled to controls: 0 for no effect and ±100 for the full control effect
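Compounds tested against the coupling enzymes alone at 57.5 uM final; readout was AmpLite Red fluorescence (525/598 nm) after 20 min at RT.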
RXFP1 antag = qHTS Assay for Antagonists of the Relaxin Receptor RXFP1; Relaxin receptor 1 (Homo sapiens), Q9HBX9; HEK293-RXFP1, relaxin-stimulated cAMP HTRF, 30 min; stronger effect = lower value; activity change, negative = inhibition, % at 57.5 µM; 350,000 tested, 0.59% active; AID 1259400, 2018;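 active = activity change of -60% or lower, but not beyond a set lower limit; inconclusive = change between -60% and -40%, or beyond the set limit; inactive = change above -40%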; also: % is scaled to controls: 0 for no effect and ±100 for the full control effect
Giardia kill = Small Molecules that selectively kill Giardia lamblia: qHTS; Giardia lamblia trophozoite viability; 340,000 tested, 0.15% active; activity change, % at 7.66 µM, hits read low; in the data active = activity change below about -80%; inconclusive = between about -30% and that limit;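 also: parasites exposed to compound for two days anaerobically before the ATP read; % is scaled to controls: 0 for no effect and ±100 for the full control effect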
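Anaerobic 48 hrs incubation at 37 deg C of 100 trophozoites/well with test compounds; ATPLite 1-Step luminescence, 15-30 min RT, reports cellular ATP as viability.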
gsp agonist = qHTS for Agonist of gsp, the Etiologic Mutation Responsible for Fibrous Dysplasia/McCune-Albright Syndrome: qHTS; gsp mutant cells, cAMP HTRF, 30 min; Potency, µM (series often up to 76.9 µM), for inactives: at the highest dose activation (cAMP increase), actives largely listed as activators; 340,000 tested, 0.13% active; AID 624287, 2012; active = well fitted activation curve with a large enough effect; inconclusive = small, poorly fitted or top-dose-only effect, or another doubt; inactive = no such curve, though single readings can be large or run the other way; cell line not stated here;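 also: phosphodiesterase inhibitor Ro 20-1724 added with compounds to block cAMP breakdown; potency is read from the fitted curve at half-maximal effect; nearly all actives have a fitted effect of over 60% in size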
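Cells in DMEM/10% FBS with G418 were pretreated with compounds in DMSO plus […] (300 uM stock) for 30 min at 37C. cAMP was measured by HTRF (cAMP-d2 plus anti-cAMP antibody-K) after 30 min at room temperature.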
An asterisk follows results filed as active; ? = inconclusive; · = not tested or not shown; [ ] = dose if it differs, or a comment. A selection: hits, their analogues and other compounds. The true share with any hit is near 1.6%.

SMILES	gsp antagonist	RXFP1 agonist	FBPA coupling cs	RXFP1 antag	Giardia kill	gsp agonist
O=C(COc1ccc(F)cc1)Nc1ccccc1N1CCOCC1	-9%	1%	·	11	27	0%
Cc1ccc(Nc2c([N+](=O)[O-])c(=O)n(C)c3ccccc23)cc1C	-9%	-1%	0	11	-4	39%
O=C(Nc1ccc(N2CCOCC2)c(Cl)c1)c1ccc(Br)o1	?	1%	-32*	4	7	9%
COc1ccc(-c2cc3nc4n(c(=O)c3s2)CCCCC4)cc1	-11%	6%	0	-6	?	?
CC(=O)OCc1cnc(C)c2oc(=O)c(C(=O)Nc3ccc(C)cc3Cl)cc12	·	0%	·	4	·	·
O=C(/C=C/c1cccnc1)c1ccc([N+](=O)[O-])cc1	-15%	-1%	0	0	42	13%
CC(=O)c1cc(O)c2ccccc2c1O	-12%	5%	-33*	10	-22	-10%
O=C(COC(=O)c1cccc2c1C(=O)c1ccccc1C2=O)NC1CCCCC1	-6%	3%	-13	?	-8	-6%[15.4 µM]
O=c1c2cccnc2n(Cc2ccccc2F)c(=O)n1Cc1ccccc1Cl	·	26%	·	·	·	·
COc1ccc(NC(=O)Nc2ccc(F)cc2)c(C)c1	93%	5%	4	4	13	-10%
CCCn1ccc2c(OCC(=O)Nc3ccc(OC)c(OC)c3)cccc2c1=O	·	0%	·	·	·	·
CCN(CC)S(=O)(=O)c1cc([N+](=O)[O-])ccc1NNC(=O)Nc1ccc(F)cc1	50µM*	1%	-3	-7	12	11%
C/C(=C1\CCOC(=O)S1)N(C=O)Cc1cnc(C)nc1N	·	·	·	3	·	·
NC(=O)c1ccsc1NC(=O)CN1CCN(S(=O)(=O)c2ccccc2C(F)(F)F)CC1	50µM*	·	·	?	5	15%
CN(C=O)c1ccc(CSc2ccccc2)cc1	1%	·	·	-1	2	1%[15.4 µM]
COc1ccc(NC(=O)CSc2nnnn2C)cc1S(=O)(=O)N1CCCCC1	6%	4%	·	-82*	-14	-22%[15.4 µM]
COc1ccccc1NC(=O)COC(=O)c1c(C)nn(-c2ccccc2)c1C	32µM*	0%	·	-13	14	0%
COc1cc(CNCc2ccccc2)c(Br)cc1OC1CCCC1	1%	-2%	2	-61*	-13	7%[15.4 µM]
CCOc1cc(CNCCCN2CCOCC2)cc(Br)c1OCc1ccccc1Cl	16%	3%	-1	-92*	9	20%
NC(=O)COCCN1CCN(C(c2ccccc2)c2ccc(Cl)cc2)CC1 (stereo not given)	·	·	·	-4	·	·
COc1ccc(NC(=O)CC2C(=O)N(C)C(=S)N2CCc2ccc(F)cc2)cc1 (stereo not given)	-8%	0%	-1	-27	-4	-18%[15.4 µM]
C=CCc1cccc(/C=N/c2ncccc2O)c1O	-1%	0%	-43*	9	13	2%
O=c1[nH]c(C(F)(F)F)nc2ccc3ccccc3c12	-11%	0%	-3	10	13	-4%[15.4 µM]
O=C(c1cc(COc2cccc3cnccc23)on1)N1CCC(c2ccccc2Cl)C1 (stereo not given)	28µM*	3%	·	1	-13	-9%
Clc1ccc(-c2nc(-c3cc4cc(Cl)ccc4o3)cs2)cc1	28µM*	0%	0	9	20	-8%
CC1CCCCN1CCCOC(=O)c1ccc(OC2CCCCC2)cc1 (stereo not given)	·	·	·	-17	·	·
